Experimental data reported in the supplement of paper PMC9135407.
Values joined by “and” are separate entries in the source; they are usually repeats but may differ in a detail not shown here. Equal values may be shown once. Where a name gives a salt, the structure may show the parent alone. In all, about 5,800 compounds went through this assay and about 620 (11%) showed activity. The full list was thinned out, with actives kept by preference. Values without a mark were called inactive.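 The calls were made as follows: active = score above a cut-off or among the top three wells of a plate; in these data no inactive exceeds 0.85.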

Tested on: primary human hepatic stellate cells (donor 1)
Experiment: scaled lipid accumulation score (0 = DMSO-like, 1 = nortriptyline-like); higher = stronger HSC inactivation (lipid re-accumulation), active = hit call of the paper
Conditions: 48 h
[1] = library stock concentration: 3.33 mM
[2] = library stock concentration: 10 mM
[3] = library stock concentration: 80 uM
[4] = library stock concentration: 400 uM
[5] = library stock concentration: 2 mM
[6] = library stock concentration: 1 mM
[7] = library stock concentration: 5.3 mM

O=C(c1cc2cc(O)ccc2[nH]1)c1cc2cc(O)ccc2[nH]1 [Flt-3 Inhibitor II]
scaled lipid accumulation score [1]: ≤ 0

Nc1ccccc1NC(=O)c1ccc(CNc2nccc(-c3cccnc3)n2)cc1 [Mocetinostat (MGCD0103)] [listing 1 of 2 here]
scaled lipid accumulation score [2]: 0.769

Nc1ccccc1NC(=O)c1ccc(CNc2nccc(-c3cccnc3)n2)cc1 [Mocetinostat] [listing 1 of 2 here]
scaled lipid accumulation score [3]: ≤ 0 | scaled lipid accumulation score [4]: ≤ 0

Nc1ccccc1NC(=O)c1ccc(CNc2nccc(-c3cccnc3)n2)cc1 [Mocetinostat] [listing 2 of 2 here]
scaled lipid accumulation score [5]: 0.728 (active) | scaled lipid accumulation score [2]: 0.648 (active)

Nc1ccccc1NC(=O)c1ccc(CNC(=O)OCc2cccnc2)cc1 [Entinostat (MS-275)]
scaled lipid accumulation score [1]: 0.152 | scaled lipid accumulation score [2]: 0.418

CC(=O)Nc1ccc(C(=O)Nc2ccccc2N)cc1 [CI994 (Tacedinaline)]
scaled lipid accumulation score [1]: ≤ 0 | scaled lipid accumulation score [2]: 0.161

Nc1ccccc1NC(=O)c1ccc(CNc2nccc(-c3cccnc3)n2)cc1 [Mocetinostat (MGCD0103)] [listing 2 of 2 here]
scaled lipid accumulation score [1]: 0.974 (active)

O=C(Nc1ccc(Cl)cc1)c1ccccc1NCc1ccncc1 [VEGF Receptor Tyrosine Kinase Inhibitor II]
scaled lipid accumulation score [1]: ≤ 0

Nc1ccccc1NC(=O)c1ccc(CNC(=O)OCc2cccnc2)cc1
scaled lipid accumulation score [3]: ≤ 0 | scaled lipid accumulation score [4]: ≤ 0 | scaled lipid accumulation score [6]: 0.014 | scaled lipid accumulation score [5]: ≤ 0 | scaled lipid accumulation score [2]: 0.628

COC(=O)C(N)Cc1ccc(Cl)cc1 (racemic) [DL-p-Chlorophenylalanine methyl ester hydrochloride]
scaled lipid accumulation score [2]: ≤ 0

CCCCCCCC/C=C\CCCCCCCC(=O)OC[C@@H](O)COP(=O)(O)O [1-Oleoyl Lysophosphatidic Acid (sodium salt)]
scaled lipid accumulation score [6]: ≤ 0

CCCCCCCC/C=C\CCCCCCCC(=O)OC[C@@H](O)COP(=O)(O)O [1-Oleoyl Lysophosphatidic Acid]
scaled lipid accumulation score [6]: ≤ 0

CCCCCCCCCCOc1ccc(OCC(=O)Cn2cc(C(=O)OC)c3cc(C(=O)O)ccc32)cc1
scaled lipid accumulation score [6]: ≤ 0

CCCCCCC(Sc1nc(Cl)cc(NCc2ccc(-c3ccccc3)cc2)n1)C(=O)O (stereo unspecified)
scaled lipid accumulation score [6]: ≤ 0

CCCCCC(=O)CCC1C(=O)C=CC1C/C=C\CCCC(=O)O (stereo unspecified) [13,14-dihydro-15-keto Prostaglandin J2]
scaled lipid accumulation score [6]: ≤ 0

CCCCC[C@H](O)/C=C/[C@H]1OC(O)C[C@H](O)[C@@H]1C/C=C\CCCC(=O)O (stereo partly specified) [Thromboxane B2]
scaled lipid accumulation score [6]: ≤ 0

CC(C)CCN1C(=O)N(CCN(C)C)C(=O)C12CCN(Cc1cn(C)c3ccccc13)CC2
scaled lipid accumulation score [2]: 0.692 (active)

C[C@@H]1[C@H](O)[C@@H](C)/C=C/C=C/C=C/C=C/C=C/C=C/C=C/[C@H](O[C@@H]2O[C@H](C)[C@@H](O)[C@H](N)[C@@H]2O)C[C@@H]2O[C@](O)(C[C@@H](O)C[C@@H](O)[C@H](O)CC[C@@H](O)C[C@@H](O)CC(=O)O[C@H]1C)C[C@H](O)[C@H]2C(=O)O [Amphotericin b]
scaled lipid accumulation score [2]: ≤ 0

C[C@@H]1[C@H](O)[C@@H](C)/C=C/C=C/C=C/C=C/C=C/C=C/C=C/[C@H](O[C@@H]2O[C@H](C)[C@@H](O)[C@H](N)[C@@H]2O)C[C@@H]2O[C@](O)(C[C@@H](O)C[C@@H](O)[C@H](O)CC[C@@H](O)C[C@@H](O)CC(=O)O[C@H]1C)C[C@H](O)[C@H]2C(=O)O [Amphotericin B]
scaled lipid accumulation score: 0.003 | scaled lipid accumulation score [1]: 0.002 | scaled lipid accumulation score [2]: ≤ 0

S=C(Nc1ccccc1)Nc1nccs1 [1-Phenyl-3-(2-thiazolyl)-2-thiourea]
scaled lipid accumulation score [2]: ≤ -0.055

COc1cccc(Nc2c(C(N)=O)cnc3c(C)cc(S(=O)(=O)c4cccc(C(=O)N(C)C)c4)cc23)c1
scaled lipid accumulation score [1]: ≤ 0 | scaled lipid accumulation score [2]: ≤ 0

CCCCCC(O)C=CC1C(O)CC(=O)C1CCCCCCC(=O)O (stereo unspecified) [8-iso Prostaglandin E1]
scaled lipid accumulation score [6]: ≤ 0

CCCCCC(O)C=CC1C(O)CC(=O)C1CCCCCCC(=O)O [15(R)-Prostaglandin E1]
scaled lipid accumulation score [6]: ≤ 0

COc1cc(C)c(Sc2cnc(NC(=O)c3ccc(CNC(C)C(C)C)cc3)s2)cc1C(=O)N1CCN(C(C)=O)CC1 (stereo unspecified) [listing 1 of 2 here]
scaled lipid accumulation score [2]: 0.891 (active)

COc1cc(C)c(Sc2cnc(NC(=O)c3ccc(CNC(C)C(C)(C)C)cc3)s2)cc1C(=O)N1CCN(C(C)=O)CC1 (stereo unspecified)
scaled lipid accumulation score [3]: ≤ -0.009 | scaled lipid accumulation score [4]: ≤ -0.009 | scaled lipid accumulation score [5]: 0.095 | scaled lipid accumulation score [2]: 0.769

COc1cc(C)c(Sc2cnc(NC(=O)c3ccc(CNC(C)C(C)C)cc3)s2)cc1C(=O)N1CCN(C(C)=O)CC1 (stereo unspecified) [listing 2 of 2 here]
scaled lipid accumulation score [3]: 0.006 | scaled lipid accumulation score [4]: ≤ 0 | scaled lipid accumulation score [5]: 0.398

CC(C(O)c1ccc(O)cc1)N1CCC(Cc2ccccc2)CC1.CC(C(O)c1ccc(O)cc1)N1CCC(Cc2ccccc2)CC1.O=C(O)C(O)C(O)C(=O)O (stereo unspecified) [Ifenprodil tartrate]
scaled lipid accumulation score [2]: 1.11 (active)

CC(C(O)c1ccc(O)cc1)N1CCC(Cc2ccccc2)CC1 (stereo unspecified) [Ifenprodil Tartrate]
scaled lipid accumulation score [1]: ≤ 0 | scaled lipid accumulation score [2]: 0.077

CC(C(O)c1ccc(O)cc1)N1CCC(Cc2ccccc2)CC1 (stereo unspecified) [Ifenprodil tartrate]
scaled lipid accumulation score: 0.252

CC(C(O)c1ccc(O)cc1)N1CCC(Cc2ccccc2)CC1 (stereo unspecified) [Ifenprodil]
scaled lipid accumulation score (library stock concentration: 6.1 mM): 0.223 | scaled lipid accumulation score (library stock concentration: 9.6 mM): 0.096

CC(C(O)c1ccc(O)cc1)N1CCC(Cc2ccccc2)CC1 (stereo unspecified) [Ifenprodil hemitartrate]
scaled lipid accumulation score [2]: 0.45

C[C@@H](CN1CCC(Cc2ccccc2)CC1)[C@@H](O)c1ccc(O)cc1 [Ro 25-6981 maleate]
scaled lipid accumulation score [2]: 0.284

C[C@@H](CN1CCC(Cc2ccccc2)CC1)[C@@H](O)c1ccc(O)cc1 [Ro 25-6981 hydrochloride]
scaled lipid accumulation score [2]: ≤ 0

Nc1nc(=S)c2ncn([C@@H]3O[C@H](CO)[C@@H](O)[C@H]3O)c2[nH]1 [Thioguanosine]
scaled lipid accumulation score: 0.076

CCCCC[C@H](O)/C=C/[C@@H]1[C@H](CCCCCCC(=O)O)[C@@H](O)C[C@H]1O [8-iso Prostaglandin F1.alpha.]
scaled lipid accumulation score [6]: ≤ 0

CCCCC/C=C\C/C=C\C/C=C\CCCCC(=O)O [.gamma.-Linolenic Acid]
scaled lipid accumulation score [6]: 0.011

CCCCC/C=C\C/C=C\C/C=C\CCCCC(=O)O [Gamma-linolenic acid (18:3 n-6)]
scaled lipid accumulation score [6]: 0.024

OCCOCCN1CCN(C(c2ccccc2)c2ccc(Cl)cc2)CC1 (stereo unspecified) [Hydroxyzine 2HCl]
scaled lipid accumulation score [1]: 0.1 | scaled lipid accumulation score [2]: 0.631

Cl.Clc1ccc(CCCOCCCN2CCCCC2)cc1
scaled lipid accumulation score [2]: 1.05 (active)

OCCOCCN1CCN(C(c2ccccc2)c2ccc(Cl)cc2)CC1 (stereo unspecified) [Hydroxyzine dihydrochloride]
scaled lipid accumulation score: 0.453

OC(CCCN1CCCCC1)(c1ccccc1)c1ccccc1 [Diphenidol hydrochloride]
scaled lipid accumulation score: 0.315

OCCOCCN1CCN(C(c2ccccc2)c2ccc(Cl)cc2)CC1 (stereo unspecified) [Hydroxyzine pamoate]
scaled lipid accumulation score (library stock concentration: 2.6 mM): 0.044 | scaled lipid accumulation score [2]: 0.142

OC(CCCN1CCCCC1)(c1ccccc1)c1ccccc1 [Diphenidol HCl]
scaled lipid accumulation score [1]: ≤ 0 | scaled lipid accumulation score [2]: 0.007

CCCCC[C@H](O)/C=C/[C@@H]1[C@@H](C/C=C\CCCC(=O)NCCO)[C@@H](O)C[C@H]1O [Prostaglandin F2.alpha. Ethanolamide]
scaled lipid accumulation score [6]: ≤ 0

Nc1ncnc2c1ncn2[C@@H]1O[C@H](CO)C[C@@H]1O [3'-deoxydenosine]
scaled lipid accumulation score [2]: ≤ 0

CC(C)(C)NCC(O)c1ccc(O)c(CO)c1 (racemic) [Albuterol (+/-)]
scaled lipid accumulation score [2]: 0.068

CO/N=C(\C(=O)N[C@@H]1C(=O)N2C(C(=O)O)=C(CSc3nnnn3C)CS[C@H]12)c1csc(N)n1
scaled lipid accumulation score [2]: ≤ 0

CC(C)=CCCC(C)(OC1OC(COC2OCC(O)C(O)C2O)C(O)C(O)C1O)C1CCC2(C)C1C(O)CC1C3(C)CCC(OC4OC(CO)C(O)C(O)C4O)C(C)(C)C3CCC12C (stereo unspecified) [Gynostemma Extract]
scaled lipid accumulation score [1]: 0.01 | scaled lipid accumulation score [2]: ≤ 0

O=C(CCCN1CCC(O)(c2ccc(Br)cc2)CC1)c1ccc(F)cc1 [Bromperidol]
scaled lipid accumulation score: 0.632 | scaled lipid accumulation score (library stock concentration: 4.8 mM): 0.429

O=C(CCCN1CCC(O)(c2ccc(Cl)cc2)CC1)c1ccc(F)cc1 [Haloperidol] [listing 1 of 2 here]
scaled lipid accumulation score: 0.589 | scaled lipid accumulation score [1]: 0.302 | scaled lipid accumulation score [7]: 0.447 | scaled lipid accumulation score [2]: 0.787 and 0.814 and 0.297

O=C(CCCN1CCC(O)(c2ccc(Cl)cc2)CC1)c1ccc(F)cc1 [Haloperidol] [listing 2 of 2 here]
scaled lipid accumulation score [2]: 1.12 (active)

Cl.O=C(CCCN1CCC(O)(c2cccc(C(F)(F)F)c2)CC1)c1ccc(F)cc1 [Trifluperidol hydrochloride]
scaled lipid accumulation score [2]: 0.88 (active)

NC(=O)C1(N2CCCCC2)CCN(CCCC(=O)c2ccc(F)cc2)CC1
scaled lipid accumulation score [2]: ≤ 0

O=C(CCCN1CCC(O)(c2cccc(C(F)(F)F)c2)CC1)c1ccc(F)cc1 [Trifluperidol 2HCl]
scaled lipid accumulation score (library stock concentration: 4.9 mM): 0.327

O=C(CCCN1CCC(O)(c2ccc(Cl)cc2)CC1)c1ccc(F)cc1 [Haloperidol hydrochloride]
scaled lipid accumulation score [2]: 0.78

O=C(CCCN1CCC(O)(c2ccc(Cl)cc2)CC1)c1ccc(F)cc1 [Haloperidol HCl]
scaled lipid accumulation score [7]: 0.419

COc1ccc(C2(CNC(=O)c3ccc(NC(=O)c4ccco4)cc3)CCOCC2)cc1
scaled lipid accumulation score [3]: ≤ 0 | scaled lipid accumulation score [4]: ≤ 0 | scaled lipid accumulation score [5]: ≤ 0 | scaled lipid accumulation score [2]: ≤ 0
